Source: PubChem BioAssay (National Center for Advancing Translational Sciences (NCATS))
This is a sample that favours compounds with a hit; in the whole collection about 5.4% have one here.
FMDV antiviral = antivirals against foot and mouth disease virus; AID 1159524; 410,000 compounds, 1.2% hits; Potency, µM (top dose mostly 57.9 µM), for the others: top-dose activity change, negative = inhibition, most hits filed as inhibitors; FMDV antiviral cell-based qHTS; calls by dose curve; tested in HEK293T cells; note: read-out not given here; nearly all actives have a fitted effect of over 45% in size
Sm TGR block = blocks Schistosoma mansoni thioredoxin glutathione reductase | Q962Y6 | purified TGR, DTNB reduction, TNB absorbance 405 nm | Potency, µM (top dose mostly 114 µM), for the others: at the top dose activity change, negative = inhibition, usual class: inhibitors | 360,000 compounds, 3% hits; active = well fitted inhibition curve with a large enough effect; inconclusive = small, poorly fitted or top-dose-only effect; inactive = no such curve, though single readings can be large or run the other way; note: nearly all actives have a fitted effect of over 60% in size
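Kinetic colorimetric format: TGR-catalysed, NADPH-driven DTNB reduction monitored via TNB absorbance. Enzyme dispensed at 20 nM; compound exposure 15 min at room temperature before reaction start.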
VACV mCherry inh = vaccinia inhibition (mCherry reporter). Potency, µM (titrated, usually from 36.5 µM), inactives show top-dose activity change, negative = inhibition, hits mostly inhibitors. 310,000 compounds, 0.63% hits. Vaccinia virus mCherry reporter infection, fluorescence; calls by dose curve; tested in A549 cells; note: nearly all actives have a fitted effect of over 35% in size
MARV entry inh = Marburg virus entry inhibition; Marburg virus pseudotyped entry inhibition, cell reporter; Potency, µM (highest dose often 37.8 µM), without a hit: at the highest dose activity change, negative = inhibition, most hits filed as inhibitors; 300,000 compounds, 1.8% hits; calls by dose curve; tested in HEK293 cells
Vaccinia Venus = inhibitors of vaccinia virus (Venus reporter). Vaccinia virus Venus reporter expression, fluorescence. 330,000 compounds, 0.46% hits. Potency, µM (series often up to 36.5 µM), for inactives: top-dose activity change, negative = inhibition, hits mostly inhibitors; calls by dose curve; tested in A549 cells; note: nearly all actives have a fitted effect of over 30% in size
LASV entry inh = blocks Lassa virus binding to or entry into cells; Lassa virus pseudotype entry inhibition, cell reporter; Potency, µM (highest dose often 37.9 µM), without a hit: at the top dose activity change, negative = inhibition, actives largely listed as inhibitors; 300,000 compounds, 1.2% hits; calls by dose curve; tested in HEK293 cells; note: nearly all actives have a fitted effect of over 50% in size
Active calls of the source: *; i = inactive; ? = inconclusive; . = not tested or not shown; [ ] = dose if it differs, or a comment. % is set by controls: 0 for no effect and ±100 for the full control effect; potency is the fitted concentration of half-maximal effect.

SMILES	FMDV antiviral	Sm TGR block	VACV mCherry inh	MARV entry inh	Vaccinia Venus	LASV entry inh
COc1cccc(C(=O)NCC2Cc3cccc(-c4nc(C)cnc4C)c3O2)c1OC (stereo not drawn)	-3%	.	26%	.	50%	.
COc1cc(/C=N/NC(=O)CCN2CCCCC2)ccc1O	0%	.	?	18%[46.1 µM]	?	6%
COc1cccc(CO[C@H]2C=C[C@@H](c3ccccc3)O[C@H]2COC(C)=O)c1	.	.	.	8%[14.2 µM]	.	.
CCOC(=O)C1(C)/C(=N/Nc2cccc(Cl)c2)C(=O)C(=O)N1c1ccccc1 (stereo not drawn)	-3%	0%	.	-12%	-27%	-14%
COc1ccccc1NS(=O)(=O)c1cccc(NC(=O)Cc2cccs2)c1	0%	-19%	-26%	-21%	-15%	16µM*
CC(NC(=O)CSc1n[nH]c(-c2ccccc2Cl)n1)c1nc2ccccc2n1C (stereo not drawn)	-17%	0%	-17%	.	-10%	2%[46.1 µM]
COC(=O)c1cc(NC(=O)/C=C/c2ccc3c(c2)OCO3)cc(C(=O)OC)c1	-10%	6%	.	?	.	?
Cc1ccccc1CNC(=O)c1ccc(NC(=O)c2nsc3ccccc23)cc1	-7%	25µM*	1%	.	-6%	-1%[46.1 µM]
O=C(CCN1CCN(C(c2ccccc2)c2ccccc2)CC1)N/N=C/c1ccc(O)cc1	-22%	4%	-9%	?	-10%	?
CCOC(=O)c1ccc(N2C(=O)c3n[nH]c(-c4ccco4)c3C2c2cccc(O)c2)cc1 (stereo not drawn)	25µM*	15%	-25%	?	-13%	?
COc1ccc(C2=NCCn3nc4cc([N+](=O)[O-])ccc4c32)cc1	9%	25µM*	0%	.	6%	.
CCCCn1c(N)c(N(CCOC)C(=O)CSCc2c(C)noc2C)c(=O)[nH]c1=O	-11%	79µM*	i	2%	-8%	4%
CC(=O)c1ccc(OCC(=O)OCc2cc(-c3ccco3)on2)cc1	-7%	50µM*	-17%	5%	-8%	7%
COc1cc(NC(=S)NCc2ccco2)cc(OC)c1OC	27%	-35%	-17%	14%	-15%	12%
[O-][N+]1=c2ccc(Nc3ccccc3)cc2=NC12CCCCC2	-8%	-19%	?	2.2µM*	?	?
CC(=O)NCc1ccc(C(=O)CCl)s1	28µM*	14µM*	-20%	4.5µM*	-1%	?
CC(/C=N/NC(=O)Cn1cnc2c1c(=O)n(C)c(=O)n2C)=C\c1ccco1	-11%	25µM*	i	9%	-14%	-3%
CCOC(=O)c1cnc(-n2nc(C)cc2C)nc1NNc1ncc(-c2ccccc2)cn1	-20%	-2%	?	11µM*	?	?
Cc1ccc(CN2CCc3nnc(C(NS(C)(=O)=O)C(C)C)n3CC2)cc1C (stereo not drawn)	-18%	.	-24%	.	-15%	.
COC(=O)c1ccccc1NC(=O)/C=C/c1ccco1	24%	40µM*	i	1%	-18%	?
Cc1ncc(CO)c(/C=N/NC(=S)Nc2ccc(F)cc2)c1O	0%	-22%	?	14µM*	-26%	?
CN(CC1COCCO1)C(=O)c1cnn(-c2nccc(-c3ccccc3C(F)(F)F)n2)c1C1CC1 (stereo not drawn)	21%	.	-13%	.	1%	.
CCOC(=O)N1CCN(C(=O)c2cc(-c3ccc(OCC)cc3)nc3ccccc23)CC1	-5%	5%	.	?	.	4.6µM*
CCOc1ccc(OCC)c(NC(=O)C2C3C=CC(O3)C2C(=O)O)c1 (stereo not drawn)	-5%	.	i	.	-10%	.
Cc1cccc(CSc2cn(CC(=O)N3CCCC3)c3ccccc23)c1	28%	0%	-9%	.	-15%	-21%[46.1 µM]
SMILES	FMDV antiviral	Sm TGR block	VACV mCherry inh	MARV entry inh	Vaccinia Venus	LASV entry inh
CC1C(=O)N(Cc2cn(CCC3OCCCO3)nn2)CCS(=O)(=O)N1Cc1ccc(-c2ccccc2)cc1 (stereo not drawn)	-3%	.	i	.	-18%	.
CCN1/C(=C/c2ccc3ccccc3[n+]2CC)C=Cc2ccccc21	?	?	.	3.5µM*	41%	5.6µM*
CCOc1cc2nc(-c3ccc(OC)c(OC)c3)nc(N3CCOCC3)c2cc1OC	?	33%	11µM*	2.5µM*	?	?
Cc1ccc(NC(=O)CN2C(=O)C3(SCC(=O)N3c3ccc(F)c(F)c3)c3ccccc32)c(C)c1 (stereo not drawn)	?	1%	3%	.	3%	-5%[46.1 µM]
COc1ccccc1CNC(=O)CCCNC(=O)c1ccc(Cl)cc1	-4%	5%	-4%	-3%[46.1 µM]	-2%	-5%
COc1ccc(-c2nc3nc(C)cc(Nc4ccc(C(C)=O)cc4)n3n2)cc1	-5%	-1%	?	?	-24%	17%[46.1 µM]
COc1ccc(-c2nc(CS(=O)CC(=O)NCc3ccco3)c(C)o2)cc1 (stereo not drawn)	-3%	0%	-7%	.	-1%	.
O=C(Nc1ccc(Cl)c(S(=O)(=O)N2CCOCC2)c1)c1ccc(Cl)nc1	18µM*	2%	-11%	?	-27%	?
CCOc1ccc(C2c3c(oc4ccccc4c3=O)C(=O)N2CCCN2CCOCC2)cc1 (stereo not drawn)	6%	35µM*	.	1%	-9%	-2%
CCC1C(=O)OC[C@@H]1Cc1cncn1C (stereo partly drawn)	.	.	.	-6%	.	.
CCOc1ccc(OCCC(=O)OCC(=O)N2CCN(S(=O)(=O)c3ccc(C)cc3)CC2)cc1	?	50µM*	.	.	.	.
CCCC[C@]12Cc3c(ccc4ccccc34)[C@H](O1)C1=C(O2)C(=O)c2ccccc2C1=O	.	.	.	22%[14.2 µM]	.	.
Cc1cccc2cc(CNCCCN3CCCC3=O)c(N3CCN4CCCC4C3)nc12 (stereo not drawn)	4%	.	i	.	-19%	.
COc1cccc(/C=C2/SC(=S)N(CCC(=O)N3CCOCC3)C2=O)c1	18%	5%	?	5µM*	?	?
O=C(CC(Nc1ccc(Cl)cc1Cl)C(=O)O)c1ccccc1 (stereo not drawn)	?	3.2µM*	.	.	.	.
Nc1ccc(N=Nc2ccccc2)cc1	3%	-7%	?	?	-12%	?
C#CCNC(=O)C1=C[C@H](c2ccc3c(c2)OCO3)[C@@H](CCCO)[C@H](OCC)O1	-19%	45µM*	-3%	.	-4%	.
CC(C)(C)c1cc(NC(=O)CCl)n(-c2ccccc2)n1	?	13µM*	-2%	?	-4%	?
CCOC(=O)Nc1ccc2c(c1)N(C(=O)CN(CC)CC)c1ccccc1CC2	-18%	-15%	i	0%	-12%	5%
COc1ccc(NC(=O)CSc2nc(-c3ccco3)cc(C(F)(F)F)n2)cc1OC	?	-1%	?	-11%[46.1 µM]	?	-8%[46.1 µM]
